PubChem BioAssay (Tox21)
Results filed as inconclusive are left out. Activity calls are given as the source filed them. Unless noted, calls come from the whole dose curve; as a rule, active = well fitted curve in the direction sought with a large enough effect in the repeat runs; inconclusive = weak or mixed curves; inactive = no such curve, though single readings can be large; an effect the other way counts as inactive or inconclusive. Non-standard residues stand in square brackets, D forms with d. Residues, ends and D or L forms follow the SMILES beside them. *: point of attachment. Sta = CC(C)C[C@H](N)[C@@H](O)CC(=O)O; Isovaleryl = CC(C)CC(=O)*

Assays:
[1] = qHTS assay to identify small molecule agonists or antagonists of the thyroid stimulating hormone receptor (TSHR) signaling pathway - wild type cell line counter screen (AID 1259384; calls by dose curve)
Summary of the method: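 Wild-type HEK293 cells were plated 18 h at 37 C/5% CO2, pin-dosed with compound plus Ro20-1724 medium, held 30 min at room temperature, then given cAMP-d2 and anti-cAMP-cryptate; fluorescence was read after 1 h. Fifteen concentrations, triplicate.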

[2] = molecular target: Thyrotropin receptor (Homo sapiens) (UniProt P16473); experiment: qHTS assay to identify small molecule antagonists of the thyroid stimulating hormone receptor (TSHR) signaling pathway (AID 1259385; calls by dose curve; note: nearly all actives have a fitted effect of over 20% in size)
Sequence of Thyrotropin receptor (Homo sapiens) (P16473 whole entry, looked up): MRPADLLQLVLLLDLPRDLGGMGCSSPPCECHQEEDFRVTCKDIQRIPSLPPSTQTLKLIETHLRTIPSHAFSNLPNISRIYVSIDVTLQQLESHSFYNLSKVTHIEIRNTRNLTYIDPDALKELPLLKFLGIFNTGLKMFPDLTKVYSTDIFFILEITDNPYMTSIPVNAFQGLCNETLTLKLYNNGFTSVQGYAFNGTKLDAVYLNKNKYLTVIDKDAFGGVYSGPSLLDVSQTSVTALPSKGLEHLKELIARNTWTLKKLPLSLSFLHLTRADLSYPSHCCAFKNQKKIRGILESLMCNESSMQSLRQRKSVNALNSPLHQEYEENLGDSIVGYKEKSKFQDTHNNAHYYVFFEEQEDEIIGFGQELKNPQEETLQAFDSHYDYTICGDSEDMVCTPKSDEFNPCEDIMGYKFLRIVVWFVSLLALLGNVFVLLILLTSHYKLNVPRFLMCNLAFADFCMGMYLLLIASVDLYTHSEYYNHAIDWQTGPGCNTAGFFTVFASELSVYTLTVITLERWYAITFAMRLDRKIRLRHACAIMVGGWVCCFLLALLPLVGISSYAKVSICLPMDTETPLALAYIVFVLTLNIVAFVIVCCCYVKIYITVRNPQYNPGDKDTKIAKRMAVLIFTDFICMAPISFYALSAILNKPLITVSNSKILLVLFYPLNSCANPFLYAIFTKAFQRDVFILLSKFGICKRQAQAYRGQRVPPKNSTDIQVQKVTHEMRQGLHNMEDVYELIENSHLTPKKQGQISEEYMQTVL
Summary of the method: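 TSHR-HEK293 cells were plated and held 18 h at 37C/5% CO2, then given compound plus Ro20-1724 and stimulated with TSH at 1.5 ng/mL final. After 30 min at room temperature, cAMP was detected with cAMP-d2/anti-cAMP-cryptate (1 h) by fluorescence.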

[3] = qHTS assay to identify small molecule agonists of the estrogen receptor alpha (ER-alpha) signaling pathway in the presence of an antagonist - cell viability counter screen (AID 1259386);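 note: series mostly up to about 92 µM; cells exposed to compounds for 22 h at 37 °C before the viability read; nearly all actives have a fitted effect of over 30% in size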
Summary of the method: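 Read-out: CellTiter-Fluor fluorescence after 1hr reagent incubation, measured in the same wells as the luciferase readout. VM7Luc4E2 cells were exposed to 15 compound concentrations with 10.0nM ICI-182,780 for 22hr at 37C.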

[4] = molecular target: Progesterone receptor (Homo sapiens) (UniProt P06401); experiment: qHTS assay to identify small molecule agonists of the progesterone receptor (PR) signaling pathway (AID 1346784; calls by dose curve; note: nearly all actives have a fitted effect of over 30% in size)
Sequence of Progesterone receptor (Homo sapiens) (P06401 whole entry, looked up): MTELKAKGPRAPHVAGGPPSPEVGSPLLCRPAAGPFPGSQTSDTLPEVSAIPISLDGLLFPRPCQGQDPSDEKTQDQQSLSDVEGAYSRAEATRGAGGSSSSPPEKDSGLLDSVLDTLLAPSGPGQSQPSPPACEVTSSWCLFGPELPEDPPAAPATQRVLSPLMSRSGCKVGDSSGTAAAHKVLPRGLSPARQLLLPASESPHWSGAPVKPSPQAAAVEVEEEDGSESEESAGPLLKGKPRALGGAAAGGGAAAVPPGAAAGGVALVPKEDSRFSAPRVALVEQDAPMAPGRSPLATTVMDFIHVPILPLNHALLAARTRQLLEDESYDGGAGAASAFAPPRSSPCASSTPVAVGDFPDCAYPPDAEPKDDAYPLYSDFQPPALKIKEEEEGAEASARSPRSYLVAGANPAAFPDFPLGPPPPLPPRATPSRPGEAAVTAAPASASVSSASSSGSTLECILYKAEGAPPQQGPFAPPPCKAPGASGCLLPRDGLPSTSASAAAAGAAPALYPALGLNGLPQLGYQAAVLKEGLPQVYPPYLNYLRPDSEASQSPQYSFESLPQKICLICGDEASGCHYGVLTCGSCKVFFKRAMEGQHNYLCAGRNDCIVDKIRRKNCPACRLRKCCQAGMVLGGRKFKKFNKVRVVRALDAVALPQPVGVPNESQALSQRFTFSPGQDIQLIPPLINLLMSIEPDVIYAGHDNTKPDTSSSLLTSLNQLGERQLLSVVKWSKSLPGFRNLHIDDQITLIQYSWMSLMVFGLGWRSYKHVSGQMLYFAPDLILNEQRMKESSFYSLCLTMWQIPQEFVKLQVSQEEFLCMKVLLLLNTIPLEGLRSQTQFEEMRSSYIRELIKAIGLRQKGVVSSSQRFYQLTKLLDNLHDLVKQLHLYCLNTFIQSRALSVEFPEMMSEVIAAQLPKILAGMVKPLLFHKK
Summary of the method: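 Seed PR-UAS-bla HEK 293T cells (2% charcoal-stripped FBS), incubate 6 hr at 37C; add compounds in DMSO, 16 hr at 37C; add LiveBLAzer B/G substrate, 2 hr RT; read fluorescence intensity.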

[5] = qHTS assay to identify small molecule antagonists of the progesterone receptor (PR) signaling pathway - cell viability counter screen (AID 1346798); note: series mostly up to about 92 µM; nearly all actives have a fitted effect of over 50% in size
Summary of the method: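 Measures cytotoxicity in parallel with the PR antagonist reporter read: HEK293T PR-UAS-bla cells get compound and R5020 for 16 hr, and remaining viable cells are quantified by CellTiter-Glo luminescence.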

[6] = qHTS assay to identify small molecule agonists of the progesterone receptor (PR) signaling pathway - cell viability counter screen (AID 1346799; calls by dose curve; note: nearly all actives have a fitted effect of over 45% in size)
Summary of the method: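 Using the same plates as the PR reporter screen, HEK293T PR-UAS-bla cells received compounds for 16 hr at 37C and were then lysed with CellTiter-Glo; luminescence was read 30 min later at room temperature.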

[7] = qHTS assay to identify small molecule antagonists of the TGF-beta/Smad signaling pathway - cell viability counter screen (AID 1346824); note: nearly all actives have a fitted effect of over 50% in size
Summary of the method: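 SBE-bla HEK 293T cells were plated overnight at 37 C, then given compounds in DMSO plus TGF-beta1 (added as 0.25 ng/mL solution) for 5 hr. After the bla read, CellTiter-Glo was added to the same wells and luminescence read after 30 min at room temperature.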

[8] = qHTS assay to identify small molecule agonists of the TGF-beta/Smad signaling pathway - cell viability counter screen (AID 1346829); note: top concentration of the series differs between compounds; nearly all actives have a fitted effect of over 45% in size
Summary of the method: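 After overnight seating at 37 C and 5% CO2, reporter cells got compounds for 5 hr and FRET substrate for 2 hr; cell viability then came from CellTiter-Glo luminescence.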

[9] = molecular target: Progesterone receptor (Homo sapiens) (UniProt P06401); experiment: qHTS assay to identify small molecule antagonists of the progesterone receptor (PR) signaling pathway (AID 1346795; active = well fitted inhibition curve with a large enough effect in the signal ratio in the repeat runs, not every such curve was filed as active; the % refers to the signal ratio)
Summary of the method: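 Screening used a GripTite HEK293T line with PR-responsive UAS-beta-lactamase. Cells were challenged with compound in the presence of 1 nM R5020 final for 16 hr at 37C; B/G FRET substrate, 2 hr room temperature, fluorescence.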

Measured: Potency

C=CC(=O)CC
not listed: [9]
inactive: all other assays above

O=C(O)Cc1c(Cl)ccc(Cl)c1Cl
not listed: [4] | [9]
inactive: all other assays above

O=c1c(O)c(O)c1=O
not listed: [4] | [5]
inactive: all other assays above

N=C(N)N
not listed: [5] | [7]
inactive: all other assays above

Cc1nnc(C(=O)NC(C)(C)c2nc(C(=O)NCc3ccc(F)cc3)c(O)c(=O)n2C)o1
not listed: [9]
inactive: all other assays above

CC1(C)C(=O)C(C)(C)C1=O
not listed: [1] | [2] | [9]
inactive: all other assays above

COC(=O)c1ccccc1Cl
inactive: [3] | [9] | [7] | [8]

C=CC(=O)OCCOCCOCC
inactive: [4] | [5] | [6] | [7] | [8]

CC1(C)CC(N)CC(C)(C)N1
not listed: [3] | [9]
inactive: all other assays above

CC(=O)c1c(C)cc(C(C)(C)C)cc1C
not listed: [1] | [2]
inactive: all other assays above

N#Cc1ccccc1C#N
inactive: [3] | [4] | [6] | [7] | [8]

CCCCS
not listed: [2] | [7]
inactive: all other assays above

C[n+]1ccccc1/C=N/O
inactive: [1] | [2] | [9] | [7] | [8]

CNC(C)=O
inactive: [1] | [2] | [9] | [8]

Cc1ccc2cccnc2c1
inactive: [3] | [4] | [9] | [6] | [8]

O=C(O)CCC(=O)Nc1ccc(S(=O)(=O)Nc2nccs2)cc1
not listed: [1] | [2] | [9]
inactive: all other assays above

CNCCc1ccccn1
not listed: [3] | [4] | [5]
inactive: all other assays above

CC(C)CC(=O)N[C@H](C(=O)N[C@H](C(=O)N[C@@H](CC(C)C)[C@@H](O)CC(=O)N[C@@H](C)C(=O)N[C@@H](CC(C)C)[C@@H](O)CC(=O)O)C(C)C)C(C)C (Isovaleryl-VV[Sta]A[Sta]-OH)
inactive: [1] | [2] | [5] | [6] | [8]

CN(C)c1cc(NC(=O)CNC(C)(C)C)c(O)c2c1C[C@H]1C[C@H]3[C@H](N(C)C)C(=O)C(C(N)=O)=C(O)[C@@]3(O)C(=O)C1=C2O
not listed: [2] | [6]
inactive: all other assays above

Cc1ccc(O)c(C(=O)c2ccccc2)c1
not listed: [2] | [5] | [9]
inactive: all other assays above

COC(C)(C)CC(C)=O
inactive: [3] | [4] | [9] | [8]

O=P(O)(O)C(O)(Cc1cccnc1)P(=O)(O)O
inactive: [3] | [4] | [6] | [7] | [8]

CC(C)c1cc(C(C)C)cc(C(C)C)c1
not listed: [1] | [2] | [6]
inactive: all other assays above

Nc1ccc(C(=O)NCC(=O)O)cc1
not listed: [1] | [2] | [9]
inactive: all other assays above

NNC(=O)CCCCC(=O)NN
not listed: [1] | [2] | [6]
inactive: all other assays above

Nc1nc(Cl)cc(Cl)n1
not listed: [1] | [2] | [6]
inactive: all other assays above

CC(C)C(C)C
inactive: [1] | [2] | [6] | [7] | [8]

Cc1cc2c(cc1CC(=O)c1sccc1S(=O)(=O)Nc1onc(C)c1Cl)OCO2
not listed: [1] | [2]
inactive: all other assays above

O=c1[nH]c(=O)c2cn[nH]c2[nH]1
not listed: [1] | [2]
inactive: all other assays above

CC[N+](C)(CC)CC
not listed: [1] | [2]
inactive: all other assays above

CNC(=O)c1c(I)c(NC(C)=O)c(I)c(C(=O)O)c1I
not listed: [1] | [2] | [7]
inactive: all other assays above
